Assay outcomes from PubChem.
Glyco luc inh: blocks N-linked glycosylation in D54 reporter cells | reporter increase, % at 12.5 µM | AID 588692 | actives 0.23% (n = 360,000) | D54 ERlucT glycosylation luciferase reporter, 24 h; percent of 100 nM tunicamycin response;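 active means mean luciferase reporter signal, scaled so untreated is 0 and the glycosylation-blocking control 100, at or above a set limit in every replicate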;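 further: luciferase carries N-glycosylation sites so blocking glycosylation raises the light; 0% = median of neutral control wells and 100% = median of 100 nM tunicamycin wells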
Keap1-Nrf2 PPI: disrupts human Keap1 binding to Nrf2 peptide | actives 0.15% (n = 340,000) | inhibition, % at 9.4 µM | Keap1 Kelch-Nrf2 peptide fluorescence polarization, 1536-well; in the data active means inhibition above about 12%;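 further: human Keap1 Kelch domain with fluorescein labeled Nrf2 9mer peptide probe; 0% = neutral control wells and 100% = peptide positive control; higher means more block of Keap1 binding to Nrf2 peptide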
Target sequence (Q14145 whole entry, looked up, the tested form may be a part): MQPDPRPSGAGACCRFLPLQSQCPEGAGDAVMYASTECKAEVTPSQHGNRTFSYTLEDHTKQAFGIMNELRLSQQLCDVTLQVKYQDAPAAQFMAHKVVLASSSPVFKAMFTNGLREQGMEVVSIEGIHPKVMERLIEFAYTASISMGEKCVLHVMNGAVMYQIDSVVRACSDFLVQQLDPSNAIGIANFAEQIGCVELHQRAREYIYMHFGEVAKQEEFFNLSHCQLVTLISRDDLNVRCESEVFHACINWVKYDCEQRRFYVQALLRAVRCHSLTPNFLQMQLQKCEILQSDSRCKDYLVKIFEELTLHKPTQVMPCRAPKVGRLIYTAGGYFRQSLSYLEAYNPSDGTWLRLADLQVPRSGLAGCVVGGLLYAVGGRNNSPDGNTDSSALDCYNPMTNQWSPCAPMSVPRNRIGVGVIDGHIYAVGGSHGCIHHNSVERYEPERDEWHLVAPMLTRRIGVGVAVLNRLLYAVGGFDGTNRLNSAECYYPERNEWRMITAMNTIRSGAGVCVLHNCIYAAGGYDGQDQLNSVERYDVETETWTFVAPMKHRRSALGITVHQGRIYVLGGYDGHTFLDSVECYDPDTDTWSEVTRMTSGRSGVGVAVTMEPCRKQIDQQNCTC
HDAC3 inh: inhibitors of human histone deacetylase 3; O15379; recombinant HDAC3, fluorogenic peptide/trypsin coupled, fluorescence; inhibition, % at 8.3 µM; actives 0.15% (n = 320,000); AID 2718; in the data active means inhibition above about 26%, passing the limit was not always enough
Casp6 inh: caspase-6 (human) enzyme inhibition; inhibition, % at 12.5 µM; purified caspase-6, Z-VEID-R110 cleavage fluorescence; P55212; actives 0.53% (n = 350,000);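 active means mean inhibition across replicates at least about 35%, with every replicate also reaching that limit, limit read from the data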;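 further: 0% = median of neutral control wells and 100% = no fluorescence left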
NSD2 HMT inh: inhibitors of human histone methyltransferase NSD2; O96028; NSD2 peptide methylation, AlphaScreen, 120 min; inhibition, % at 12.5 µM; actives 0.54% (n = 310,000); AID 743445; in the data active means inhibition above about 50%
C-LANA FP: inhibitors of KSHV LANA C-terminal domain DNA binding | MBP-C-LANA/FAM-LBS DNA binding, fluorescence polarization | inhibition, % at 9 µM | actives 0.078% (n = 340,000);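 active means highest replicate inhibition at or above 60% at 9 µM, even if other replicates fall short; inactive means all replicates below 60% inhibition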;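 further: 0% = neutral control wells and 100% = 4 µM acridine orange control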
Starred values were filed as active, the others as inactive; u = inconclusive; x = no result given. In the library only some 1.1% were active in any assay of this set; here they are far more common.

SMILES	Glyco luc inh	Keap1-Nrf2 PPI	HDAC3 inh	Casp6 inh	NSD2 HMT inh	C-LANA FP
Cn1nc(C(F)(F)F)c(/C=N/OC(=O)c2ccccc2Cl)c1SCc1ccccc1Cl	58*	2	3	x	1	-1
CCS(=O)(=O)N1CC(=O)N2[C@@H](CO)[C@H](c3ccc(C#CCC(C)C)cc3)[C@@H]2C1	x	x	x	2	x	x
CCC(=O)Nc1ccc2c(c1)C(=O)N(C)C[C@H](OC)[C@@H](C)CN(CC1CC1)[C@H](C)CO2	x	x	x	-1	x	x
COc1cccc(C(=O)N2CCSC2=S)c1	2	-38	37*	-3	-2	0
Cc1nc2ccccc2n1S(=O)(=O)c1ccc(S(=O)(=O)N2CCCCCC2)cc1	0	-6	-5	x	x	-1
CC(/C=C/c1ccco1)=N/NC(=O)c1ccccc1Cl	4	-8	3	x	2	0
N#Cc1c(SCC(=O)Nc2cccc(F)c2)sc2c(O)cc(=O)[nH]c12	2	-1	0	44*	4	2
Nc1c(C(=O)Nc2ccc(S(=O)(=O)N3CCCC3)cc2)sc2nc3cc4c(cc3cc12)CCC4	18	-7	-3	x	-1	3
Cc1ccc(-c2cc([C@H]3[C@@H]4C=CCC[C@@]4(C)C(=O)N3Cc3ccccc3)ccc2F)cc1	-5	-1	10	-1	x	1
O=C(c1ccccc1F)N1CC(=O)N2[C@H](C1)[C@@H](c1ccc(-c3ccc(F)cc3)cc1)[C@@H]2CO	x	x	x	1	x	x
FC(F)c1nc2ccccc2[nH]1	1	-4	14	2	-1	0
COc1ccc(/C=C/C(=O)c2ccc(Cl)s2)cc1O	28*	-3	1	x	9	0
CCCC(=O)NC1=C(Cl)C(=O)c2ccccc2C1=O	-3	3	x	27	-1	3
COc1cc(/C=C2/CCC/C(=C\c3cc(O)c(OC)c(Cl)c3)C2=O)cc(Cl)c1O	35*	-2	3	x	9	-3
Cc1cc(NS(=O)(=O)c2ccc(NC(=O)COc3ccccc3C(C)(C)C)cc2)no1	1	0	6	7	10	0
Cc1ccc(C(=O)Nc2ccccc2C(=O)N2CC(C)OC(C)C2)cc1 (stereo unspecified)	46*	x	x	0	-1	x
Cc1cc(C(F)(F)F)n(-c2nc(C(=O)Nc3cccnc3)cs2)n1	2	0	-1	-3	-2	-2
C[C@H](O)C#Cc1cnc2c(c1)C(=O)N([C@H](C)CO)C[C@H](C)[C@H](CN(C)CC1CCOCC1)O2	x	x	x	0	x	x
C=CC[C@@H](CC(=O)N[C@H](CO)Cc1ccccc1)C(=O)N[C@@H](COC(=O)[C@H](CC=C)CC(=O)OC(C)(C)C)Cc1ccccc1	-5	-2	19	0	x	0
COc1cc(CNc2ccc(O)cc2)cc(Br)c1OCc1ccccc1	57*	1	u	13	8	0
CCN(CC)CCNc1ccc(CO)c2oc3ccccc3c(=O)c12	43*	x	x	-6	19	x
O=C(/C=C/c1ccc(Br)cc1)c1ccco1	8	-2	x	1	0	1
COCCN(C(=O)COC(=O)/C=C/c1ccco1)c1c(N)n(Cc2ccccc2)c(=O)[nH]c1=O	0	-6	-4	43*	3	2
CCN(CC(=O)Nc1c(F)cccc1F)C(=O)/C=C/c1ccc2ccccc2n1	0	3	3	47*	6	2
Cc1ccc(/C=C2\SC(=S)N(/N=C/c3cc([N+](=O)[O-])ccc3O)C2=O)o1	-1	9	10	x	x	74*
SMILES	Glyco luc inh	Keap1-Nrf2 PPI	HDAC3 inh	Casp6 inh	NSD2 HMT inh	C-LANA FP
C[C@@H]1CN([C@@H](C)CO)C(=O)c2cccc(NS(=O)(=O)c3cn(C)cn3)c2O[C@H]1CN(C)Cc1ccc(-c2ccccc2)cc1	x	x	x	1	x	x
O=C(C[C@@H]1CC[C@@H](NC(=O)c2ccccn2)[C@H](CO)O1)NCc1cccc(F)c1	x	x	x	-2	x	x
O=C1Cc2c(-c3ccccc3)cc(-c3cccc(Cl)c3)nc2-c2ccccc2N1	72*	-1	x	1	-2	-2
C[C@H](CO)N1C[C@H](C)[C@@H](CN(C)Cc2ccccc2)Oc2c(NC(=O)Nc3ccc(F)cc3)cccc2C1=O	x	x	x	-1	x	x
N#Cc1c(SCC(=O)Nc2ccccc2C(F)(F)F)sc2c(O)cc(=O)[nH]c12	0	-1	9	43*	13	1
CN=c1nc(-c2ccccc2)n(-c2ccccc2)s1	2	-6	56*	x	x	0
Nc1nc(N)nc(-c2cc(C(F)(F)F)ccc2Cl)n1	-1	-5	28*	-1	x	2
N=C1/C(=C/c2ccco2)C(=O)N=C2SC(CC(=O)N3CCCC3)=NN12	0	1	3	51*	33	13
CN(C)c1ccc2c(c1)[C@@H]1C[C@@H](CC(=O)NCc3cccc(F)c3)O[C@@H](CO)[C@@H]1O2	x	x	x	0	x	x
CO[C@@H]1CN(C)C(=O)c2ccc(NC(C)=O)cc2OC[C@H](C)N(Cc2ccccc2F)C[C@H]1C	x	x	x	-1	x	x
COc1ccc(C(=O)O/N=C2\CCS(=O)(=O)c3sccc32)cc1	-1	-1	52*	0	8	1
COCCN=c1scc(-c2ccco2)n1/N=C/c1ccc(O)c(O)c1O	-2	1	9	13	87*	9
C[C@H]1CCCCO[C@H](CN(C)Cc2ccncc2)[C@@H](C)CN([C@@H](C)CO)C(=O)c2cc(NS(C)(=O)=O)ccc2O1	x	x	x	-5	x	x
Cc1ccc(S/C=C\C(=O)c2ccccc2)cc1	47*	6	1	1	x	0
NC(=O)CC(NC(=O)c1ccc(Br)cc1)c1ccc(N2CCCCCCC2)c([N+](=O)[O-])c1 (stereo unspecified)	43*	0	2	2	x	-2
COc1ccc2c3c([nH]c2c1)[C@H](CO)N(C(=O)c1cccc(F)c1)CC31CN(C(C)=O)C1	x	x	x	-1	x	x
Cc1ccc(S(=O)(=O)N(CC(=O)O)Cc2ccco2)cc1	4	3	0	63*	9	14
O=C(COC(=O)c1cc(S(=O)(=O)N2CCOCC2)ccc1Cl)c1ccc[nH]1	2	x	x	8	0	x
COc1ccc(/C=N/N=C2/NC(=O)CC(C(=O)O)S2)cc1 (stereo unspecified)	3	7	6	-2	2	1
COc1ccc(CNC(=O)C2CCN(S(=O)(=O)c3ccc4nc5c(c(C(=O)O)c4c3)CC(C)CC5)CC2)cc1 (stereo unspecified)	1	-4	-4	36*	18	1
CC(=O)c1cccc(-c2ccnc3c2CC(C(=O)NCc2ccco2)O3)c1 (stereo unspecified)	32*	x	x	-1	-4	x
Cn1c(=O)c(NC2CCCCC2)c2c3c(cccc31)C(=O)c1ccccc1-2	-8	53*	x	x	-25	64
O=C(N/N=C/c1c(O)ccc2ccccc12)Nc1ccccc1	x	x	6	-5	-4	x
COc1ccc2c(c1)OC[C@H]1[C@H]2N2C(=O)c3cc(OC)ccc3NC(=O)[C@@]2(C)[C@H]1c1ccccc1	24	-2	0	3	x	4
COc1ccc(C(=O)Nc2cc3c(oc2=O)CCCC3=O)cc1	2	2	-2	44*	23	2
CCc1cccc(CC)c1NC(=O)/C(C#N)=C/c1ccccc1C(F)(F)F	69*	0	4	x	-3	1
